In PubChem BioAssay (NCI):
About 79,000 compounds went through this panel and 15% of them were active in at least one assay; those are over-represented in the sample as a whole. Calls of active or inactive are those of the source. Rule as the data show it: active = growth inhibition above about 70%; inactive = the rest. Residues, ends and D or L forms follow the SMILES beside them. *: point of attachment. Fmoc = O=C(OCC1c2ccccc2-c2ccccc21)*; Boc = CC(C)(C)OC(=O)*

Assays:
[1] = NCI Yeast Anticancer Drug Screen. Data for the rad52 strain (AID 147);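 also: 0% = growth of vehicle-treated control cultures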; details: S. cerevisiae rad52 mutant growth inhibition, hits give high values
How it was run: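 Here a repair-compromised yeast strain receives each compound; its growth is then quantified and normalised to vehicle-only controls.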

[2] = NCI Yeast Anticancer Drug Screen. Data for the wt1 strain (AID 149);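 also: 0% = growth of vehicle-treated wt1 cultures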; details: S. cerevisiae wt1 strain (SPY 50644) growth inhibition, hits give high values
How it was run: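 Each compound is tested on wt1 yeast and the loss of growth versus vehicle gives the inhibition value.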

[3] = NCI Yeast Anticancer Drug Screen. Data for the rad50EPP+ strain (AID 151);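 also: 0% = growth of vehicle-treated control cultures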; details: S. cerevisiae rad50 mutant strain, hits give high values
How it was run: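 Read-out is yeast growth inhibition relative to vehicle; cells used were the rad50EPP+ strain.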

[4] = NCI Yeast Anticancer Drug Screen. Data for the mgt1 strain (AID 153); details: S. cerevisiae mgt1 mutant growth inhibition, hits give high values
How it was run: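 Measured: inhibition of mgt1 yeast growth by compound, normalized to vehicle-treated cultures.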

[5] = NCI Yeast Anticancer Drug Screen. Data for the rad50 strain (AID 155);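 also: 0% = growth of vehicle-only cultures of the same strain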; details: S. cerevisiae rad50 strain growth inhibition, hits give high values
How it was run: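 Vehicle-treated cultures provide the reference for the growth inhibition reported for compound-exposed, repair-deficient yeast.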

[6] = NCI Yeast Anticancer Drug Screen. Data for the mec2-1 strain (AID 157); details: S. cerevisiae mec2-1 strain, hits give high values
How it was run: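 Using mec2-1 yeast: add compound, measure growth, express inhibition versus vehicle-treated cultures.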

[7] = NCI Yeast Anticancer Drug Screen. Data for the rad14 strain (AID 159);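 also: 0% = growth of vehicle-treated control cultures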; details: S. cerevisiae rad14 strain growth inhibition, hits give high values
How it was run: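 Inhibition of growth is reported for a repair-deficient yeast mutant following compound treatment, calculated relative to cultures that received vehicle.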

[8] = NCI Yeast Anticancer Drug Screen. Data for the sgs1 mgt1 strain (AID 161);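 also: 0% = growth of cultures given vehicle only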; details: S. cerevisiae sgs1 mgt1 strain, hits give high values
How it was run: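 Yeast cells carrying a defined DNA-repair defect were exposed to test compounds. Growth inhibition was measured relative to vehicle-treated controls.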

[9] = NCI Yeast Anticancer Drug Screen. Data for the CLN2oe strain (AID 163);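 also: 0% = growth of vehicle-only control cultures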; details: S. cerevisiae CLN2oe strain, hits give high values
How it was run: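 Whole-cell yeast growth assay. A strain engineered for altered cell-cycle control received compound, and inhibition relative to vehicle-treated cultures was recorded.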

[10] = NCI Yeast Anticancer Drug Screen. Data for the cln2 rad14 strain (AID 165);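 also: 0% = growth equal to vehicle treated cultures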; details: S. cerevisiae cln2 rad14 strain, hits give high values
How it was run: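 Yeast strain cln2 rad14, bearing defects in cell cycle control and DNA repair, serves as the test system; values reflect growth inhibition compared with vehicle.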

[11] = NCI Yeast Anticancer Drug Screen. Data for the bub3 strain (AID 167); details: S. cerevisiae bub3 mutant strain, hits give high values
How it was run: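 Mutant yeast screening strain plus compound; vehicle-treated cultures serve as the 0% inhibition reference.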

[12] = NCI Yeast Anticancer Drug Screen. Data for the wt2 strain (AID 169); details: S. cerevisiae wt2 strain growth inhibition, hits give high values
How it was run: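 Treated yeast vs. vehicle-treated yeast: growth inhibition determined.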

[13] = NCI Yeast Anticancer Drug Screen. Data for the mlh1 strain (AID 171);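 also: 0% = growth of vehicle-treated control cultures of the same strain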; details: S. cerevisiae mlh1 strain growth inhibition, hits give high values
How it was run: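 A yeast strain with a defined genetic lesion serves as the test organism. Cultures receive compound or vehicle, and growth is measured.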

[14] = NCI Yeast Anticancer Drug Screen. Data for the mlh1 rad18 strain (AID 175); details: S. cerevisiae mlh1 rad18 strain growth inhibition, hits give high values
How it was run: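 Steps: expose repair-defective yeast to compound; measure growth; express inhibition against vehicle-treated controls.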

[15] = NCI Yeast Anticancer Drug Screen. Data for the rad18 strain (AID 177); details: S. cerevisiae rad18 mutant growth inhibition, hits give high values
How it was run: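 Measured value is growth inhibition of a yeast strain bearing a DNA repair alteration, referenced to vehicle-treated cells.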

[16] = NCI Yeast Anticancer Drug Screen. Data for the sgs1 strain (AID 173);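 also: 0% = growth of vehicle-only control cultures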; details: S. cerevisiae sgs1 mutant, hits give high values
How it was run: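 A genetically defined yeast mutant is incubated with the test compound, and its growth is compared to that of the same strain given vehicle.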

[17] = at 5.0 µM (retest, dose inferred, filed as 0.5)
[18] = at 50.0 µM (retest, dose inferred, filed as 5.0)

Measured: growth inhibition

CC(C)(C)OC(=O)NCCCCC(NC(=O)C(Cc1c[nH]c2ccccc12)NC(=O)OCC1c2ccccc2-c2ccccc21)C(=O)O (stereo unspecified) (Fmoc-Trp-Lys(Boc)-OH; configuration not given here)
inactive: [1]; at 1.2 µM -3% | [1]; at 3.7 µM 0% | [1]; at 11.0 µM -2% | [1]; at 33.0 µM 10% | [1]; at 100.0 µM 58% | [2]; at 1.2 µM -2% | [2]; at 3.7 µM -2% | [2]; at 11.0 µM -3% | [2]; at 33.0 µM 2% | [2]; at 100.0 µM 50% | [3]; at 1.2 µM -1% | [3]; at 3.7 µM 0% | [3]; at 11.0 µM 2% | [3]; at 33.0 µM 2% | [3]; at 100.0 µM -5% | [4]; at 1.2 µM 0% | [4]; at 3.7 µM 2% | [4]; at 11.0 µM -4% | [4]; at 33.0 µM 8% | [5]; at 1.2 µM -3% | [5]; at 3.7 µM -1% | [5]; [17] -19% | [5]; at 11.0 µM -3% | [5]; at 33.0 µM 11% | [5]; [18] 22% | [5]; at 50.0 µM 15.4% | [5]; at 100.0 µM 56% | [6]; at 1.2 µM -1% | [6]; at 3.7 µM -4% | [6]; [17] 1% | [6]; at 11.0 µM -4% | [6]; at 33.0 µM 9% | [6]; [18] 36% | [6]; at 50.0 µM 42.6% | [6]; at 100.0 µM 52% | [7]; at 1.2 µM -1% | [7]; at 3.7 µM 0% | [7]; at 11.0 µM 1% | [7]; at 33.0 µM 28% | [8]; [17] -13% | [8]; [18] 21% | [8]; at 50.0 µM 36.1% | [9]; at 1.2 µM 4% | [9]; at 3.7 µM 1% | [9]; at 11.0 µM -7% | [9]; at 33.0 µM 17% | [9]; at 100.0 µM 66% | [10]; [17] 37% | [10]; [18] 21% | [11]; at 1.2 µM -3% | [11]; at 3.7 µM -1% | [11]; [17] -19% | [11]; at 11.0 µM -1% | [11]; at 33.0 µM 6% | [11]; [18] 5% | [11]; at 50.0 µM 18.4% | [11]; at 100.0 µM 59% | [12]; at 1.2 µM 0% | [12]; at 3.7 µM -2% | [12]; at 11.0 µM -4% | [12]; at 33.0 µM 1% | [12]; at 100.0 µM 61% | [13]; at 1.2 µM -1% | [13]; at 3.7 µM -1% | [13]; at 11.0 µM -2% | [13]; at 33.0 µM 10% | [14]; [17] -11% | [14]; [18] 50% | [14]; at 50.0 µM 60.6% | [15]; at 1.2 µM -1% | [15]; at 3.7 µM -2% | [15]; at 11.0 µM -2% | [15]; at 33.0 µM 8% | [15]; at 100.0 µM 59%
active: [4]; at 100.0 µM 75% | [7]; at 100.0 µM 70% | [10]; at 50.0 µM 82.8% | [13]; at 100.0 µM 70%

CN(C)CC(CN(C)C)C(=O)/C=C/c1ccc(Cl)cc1Cl
active: [1]; at 33.0 µM 98% | [1]; at 100.0 µM 97% | [2]; at 33.0 µM 98% | [2]; at 100.0 µM 98% | [3]; at 33.0 µM 98% | [3]; at 100.0 µM 98% | [4]; at 33.0 µM 99% | [4]; at 100.0 µM 98% | [5]; [17] 93% | [5]; at 33.0 µM 98% | [5]; [18] 98% | [5]; at 100.0 µM 97% | [6]; at 33.0 µM 98% | [6]; [18] 99% | [6]; at 100.0 µM 98% | [7]; at 33.0 µM 99% | [7]; at 100.0 µM 97% | [8]; [18] 99% | [9]; at 33.0 µM 98% | [9]; at 100.0 µM 97% | [10]; [18] 98% | [11]; at 33.0 µM 98% | [11]; [18] 98% | [11]; at 50.0 µM 99% | [11]; at 100.0 µM 97% | [12]; at 33.0 µM 98% | [12]; at 100.0 µM 98% | [13]; at 33.0 µM 99% | [13]; at 100.0 µM 98% | [16]; at 33.0 µM 98% | [16]; at 100.0 µM 98% | [14]; [18] 99% | [15]; at 33.0 µM 98% | [15]; at 100.0 µM 97%
inactive: [1]; at 1.2 µM 0% | [1]; at 3.7 µM -1% | [1]; at 11.0 µM 14% | [2]; at 1.2 µM -1% | [2]; at 3.7 µM -2% | [2]; at 11.0 µM -6% | [3]; at 1.2 µM -2% | [3]; at 3.7 µM -2% | [3]; at 11.0 µM 6% | [4]; at 1.2 µM -2% | [4]; at 3.7 µM -2% | [4]; at 11.0 µM 3% | [5]; at 1.2 µM -1% | [5]; at 3.7 µM 0% | [5]; at 11.0 µM 13% | [5]; at 50.0 µM 54.5% | [6]; at 1.2 µM -3% | [6]; at 3.7 µM -4% | [6]; [17] 13% | [6]; at 11.0 µM 6% | [6]; at 50.0 µM 42.2% | [7]; at 1.2 µM -2% | [7]; at 3.7 µM -2% | [7]; at 11.0 µM 17% | [8]; [17] 15% | [8]; at 50.0 µM 48.7% | [9]; at 1.2 µM -1% | [9]; at 3.7 µM -3% | [9]; at 11.0 µM -1% | [10]; [17] 0% | [10]; at 50.0 µM 43.8% | [11]; at 1.2 µM -3% | [11]; at 3.7 µM -4% | [11]; [17] -10% | [11]; at 11.0 µM -3% | [12]; at 1.2 µM -2% | [12]; at 3.7 µM -5% | [12]; at 11.0 µM 2% | [13]; at 1.2 µM -3% | [13]; at 3.7 µM -5% | [13]; at 11.0 µM 10% | [16]; at 1.2 µM -2% | [16]; at 3.7 µM -2% | [16]; at 11.0 µM 5% | [14]; [17] 6% | [14]; at 50.0 µM 45% | [15]; at 1.2 µM -4% | [15]; at 3.7 µM -3% | [15]; at 11.0 µM 14%
